# High-throughput results deposited in PubChem by National Center for Advancing Translational Sciences (NCATS).
# Pf growth 96h = P. falciparum growth inhibition at 96 hours. Potency, µM (series often up to 28.7 µM), most hits filed as inhibitors. P. falciparum luciferase reporter growth, 96 h. AID 504834. hit rate 6.9% among 320,000
#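 P. falciparum expressing integrated firefly luciferase, in erythrocytes at 2% hematocrit, 0.05% parasitemia, incubated with compounds 96 h at 37 C, 5% CO2. Growth inhibition read as loss of luminescence; two-generation exposure targets delayed-death apicoplast inhibitors.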
# Shiga toxin inh = Shiga toxin inhibition; Vero cells, Shiga toxin protein synthesis inhibition reporter; inhibition, % at 38.7 µM; hit rate 9.2% among 290,000; in the data active = inhibition mostly above about 28%, no sharp cut-off; inactive = mostly below about 43%
# CHX counter = counter-screen hit for Shiga toxin inhibitors, cycloheximide. cell reporter, cycloheximide protein synthesis inhibition counterscreen. max response, %. hit rate 12% among 300,000. AID 2314; in the data active = max response mostly above about 13%, no sharp cut-off; inactive = mostly below about 14%; also: read at 38.3 µM for the half of the compounds with a filed dose
# HCMV inh = human cytomegalovirus inhibition; activity change, negative = inhibition, % at 57.5 µM; hit rate 4.5% among 410,000; HFF cells, HCMV-luciferase reporter, 72 h; hits give low values; in the data active = activity change below about -60%; inconclusive = no clear call, values can overlap the other calls; inactive = above about -39%
#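 Two-dose cell screen: HFF monolayers treated with compounds and infected with luciferase-expressing HCMV at 1 PFU/cell, 72 h at 37C, then lysed for luciferase measurement.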
# Pf growth 48h = inhibits P. falciparum growth in the first generation, 48 h; P. falciparum luciferase growth in erythrocytes, 48 h; Potency, µM (top dose mostly 28.7 µM), hits mostly inhibitors; hit rate 5.9% among 310,000; AID 504832
#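 Here the parasites carry a stable luciferase gene and grow inside erythrocytes in Albumax-based RPMI medium with compound for one erythrocytic cycle. Activity is scored as loss of luminescent signal.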
# Numbers stand for hits; 0 = inactive; ? = inconclusive; - = no result shown; [ ] = another dose, or the depositor's remark. In the library only some 20% were active in any assay of this set; here they are far more common. Unless noted, calls follow the shape of the dose curve; as a rule, active = well fitted inhibition curve with a large enough effect; inconclusive = small, poorly fitted or top-dose-only effect, or another doubt; inactive = no such curve, though single readings can be large or run the other way.
SMILES,Pf growth 96h,Shiga toxin inh,CHX counter,HCMV inh,Pf growth 48h
O=C(Nc1ccc(-c2nc3ncccc3o2)cc1)c1ccco1,-,65.7,27.3,0,0
CCN(CC)S(=O)(=O)c1ccc(C(=O)NC2=NCCS2)cc1,0,0,0,0,0
CCOC(=O)/C=C/C(=O)N1CCc2ccccc21,0,0,0,0,0
O=C(C1CCCCC1)N1CC(=O)N2[C@H](C1)[C@@H](c1ccc(Br)cc1)[C@@H]2CO,-,-,-,0,-
COc1ccccc1CNC(=O)c1cc(C)nn1-c1ccccc1,0,0,0,?,0
CN(C(=O)CSc1nnc(-c2ccccc2F)o1)C1CCCCC1,-,-,-,0,-
CCOc1ccc(-c2cnc(NCc3cccc4ccccc34)n2CCOC)cc1,0,0,0,0,?
CCC(C)(C)n1nnnc1CN1CCC(NC(=O)c2ccccc2C)CC1,0,0,0,0,0
CN(CCc1ccccn1)C(=O)CCC1CCCN(C(=O)c2c3c(nn2C)CCCC3)C1 (stereo not drawn),8.28µM,0,0,0,0
O=C(CCS(=O)(=O)c1ccccc1)N1CCCc2ccccc21,0,57,19,0,0
Oc1cccc(/C=N/N2CCN(c3ccccn3)CC2)c1,0,127.8,39.7,0,0
CN(C)c1cc[n+](CC(=O)N2CCCc3ccccc32)cc1,?,0,0,0,5.2µM
CCC(CCC(=O)Nc1ccc(S(N)(=O)=O)cc1)C(=O)O (stereo not drawn),0,0,0,0,0
O=C(Nc1cccc(C(=O)N2CCCCC2)c1)c1ccccc1,-,-,-,0,-
COc1ccc(C(C)=O)cc1CSc1nnc(Nc2c(C)cccc2C)s1,9.28µM,0,0,0,?
COc1cc2c(cc1NC(=O)C(C)NCc1ccccc1)oc1ccccc12 (stereo not drawn),?,76.4,63.6,0,?
O=C(c1ccc2nc[nH]c2c1)N1CCN(c2ncc(C(F)(F)F)cc2Cl)CC1,?,0,0,-70.0,0
COc1ccc(CC(=O)NNC(=S)Nc2ccccc2)cc1Cl,?,0,0,-70,0
CCCOC(=O)c1c(NC(=O)C2c3ccccc3Oc3ccccc32)sc2c1CCC(C)C2 (stereo not drawn),-,-,-,0,-
O=C(Nc1cc(F)c(Br)cc1F)c1ccc(Cl)cc1,0,111.0,33.6,0,0
Cc1cc(C)c2cc(C#N)c(N3CCCN(C(=S)NCCCN(C)C)CC3)nc2c1,10µM,0,0,0,0
COc1cc(C)c(Cl)cc1S(=O)(=O)N1CCSC1,11.7µM,0,0,0,0
CCOC(=O)CSC1=C(C#N)C(c2ccc(C)o2)CC(=O)N1 (stereo not drawn),0,0,0,-84.4,0
COc1ccc(-c2csc(C(O)c3cccc(OC)c3)n2)cc1 (stereo not drawn),-,-,-,-68,-
c1ccc(SCc2nc3ccccc3[nH]2)cc1,0,163,41,0,0
SMILES,Pf growth 96h,Shiga toxin inh,CHX counter,HCMV inh,Pf growth 48h
CCOCCCn1c(=N)c(C(=O)NCCN2CCOCC2)cc2c(=O)n3cccc(C)c3nc21,1.5µM,0,0,0,0
C=CCSC1=N/C(=C\c2cc(OCC)c(OC(C)=O)c([N+](=O)[O-])c2)C(=O)S1,?,0,0,0,0
O=C(Nc1ccc(OCC(F)(F)C(F)F)c(C(F)(F)F)c1)c1ccccc1O,3.7µM,52,21,-97,2.1µM
C[C@@H]1C[C@H]2[C@@H]3C[C@H](F)C4=CC(=O)C=C[C@]4(C)[C@@]3(F)[C@@H](O)C[C@]2(C)[C@@]1(O)C(=O)CO,0,0,0,0,0
C/C(N)=C(/C#N)C(=O)CSc1nn(-c2ccc(Cl)cc2)c(=S)s1,?,72,47,0,?
O=C(CSc1nc(-c2ccccc2)cs1)N1CCc2ccccc21,0,0,0,?,0
COc1ccc(-c2cc(C(=O)NC3=NCCS3)c3ccccc3n2)cc1OC,?,0,27,0,0
COC(=O)C1C(OC)=CC(=O)C2CCCCC21 (stereo not drawn),-,-,-,0,-
CCCCc1ccc(CC(=O)O)cc1,0,0,0,0,0
c1ccc(Cc2nnc(N3CCCCC3)c3ccccc23)cc1,?,0,0,0,0
O=C1CC(c2nc3ccccc3[nH]2)CN1c1cccc(Cl)c1 (stereo not drawn),-,-,-,0,-
O=[N+]([O-])c1ccc(Cl)c(/C=N/n2c(-c3ccncc3)n[nH]c2=S)c1,0,0,0,-67,0
O=C(Nc1ccccc1Cl)C1CCN(Cc2cnn(-c3ccccc3)c2-n2cccc2)CC1,-,0,27,0,-
O=C(OCC1CC(c2ccccc2Cl)=NO1)c1ccc(Br)cc1 (stereo not drawn),0,0,19.9,0,0
CCCC(C)C(=O)Nc1ncc(S(=O)(=O)c2ccc([N+](=O)[O-])cc2)s1 (stereo not drawn),?,0,0,0,1.65µM
COc1ccc(C(=O)CSc2ccc(-c3ccco3)nn2)cc1,?,0,0,0,0
COc1cc(CN(C(=O)c2ccccc2F)C2CCS(=O)(=O)C2)cc(OC)c1OC (stereo not drawn),-,-,-,0,-
CCC(=O)N(CCCN(C)C)c1nc(-c2cc(OC)ccc2OC)cs1,?,0,0,0,0
COc1ccccc1-n1c(CNc2ccc(F)cc2)nnc1SCC(=O)Nc1cc(C)on1,0,0,0,?,13.1µM
O=C(Nc1ccccc1F)n1ncc2cc(Cl)ccc21,0,0,12,0,0
O=C(/C=C/c1cccnc1)/C=C/c1cccnc1,?,0,0,-97,?
COc1ccc(-c2csc3ncnc(N4CCN(Cc5ccccc5)CC4)c23)cc1,6.6µM,0,0,-89,?
O=C(Nc1nc2c(s1)CCCC2)c1cc(-c2ccncc2)nc2ccccc12,0,0,0,0,0
CCOC(=O)C1C(c2cccc(Cl)c2Cl)NC(=O)NC1(O)C(F)(F)F (stereo not drawn),0,0,0,0,0
COc1cc(OC)cc(C(=O)NNC(=O)NC2CCCCC2)c1,10µM,0,0,0,0
SMILES,Pf growth 96h,Shiga toxin inh,CHX counter,HCMV inh,Pf growth 48h
Cc1cc(NC(=O)C(C)SCC(=O)OCC(=O)N(C)c2ccccc2)no1 (stereo not drawn),?,-,-,0,0
Cc1cc(C)n(-c2cc(N3CCN(C(=O)c4cccc(F)c4)CC3)ccc2[N+](=O)[O-])n1,0,0,0,0,?
CCOc1ccc(NC(=O)c2ccc(NC(=O)COC(=O)Cc3ccccc3)cc2)cc1,0,50,40,0,0
O=C1CCN(Cc2ccc(O)cc2)CCN1[C@H](CO)Cc1ccccc1,0,0,0,0,0
Cc1ccccc1NC(=O)c1cc(C(=O)c2cc(Cl)ccc2O)cn(-c2ccccc2C)c1=O,0.74µM,46,39,-65,0.47µM
Cn1c(=O)c(C(=O)NNC(=O)c2ccc(Br)cc2)c(O)c2ccccc21,0,0,0,0,0
Cc1cccc(OCCn2c(SCC(=O)O)nc3ccccc32)c1,-,-,-,0,-
CCCNC(=O)c1ccc(COc2ccc(C(C)(C)C)cc2)o1,0,94,40,0,?
O=C(Nc1cccnc1)c1ccc(S(=O)(=O)c2ccc(Cl)cc2)cc1,0,0,0,-86,?
COc1ccccc1-c1cc(C(=O)Nc2cccnc2Cl)no1,0,0,0,0,0
CCN1CCN(c2ccc(S(=O)(=O)N3CCOCC3)cc2NC(=O)/C=C/c2ccc([N+](=O)[O-])cc2)CC1,3.7µM,-,-,0,2.62µM
Cc1cc(C)cc(C(=O)Nc2ccc(N3CCCC3)cc2)c1,0,72,50,0,0
COc1ccc(C(c2sc3nc(C)nn3c2O)N2CCN(Cc3ccccc3)CC2)cc1OC (stereo not drawn),0.83µM,0,0,0,?
COc1ccc(N2C[C@H](C)[C@@H](CC(=O)Nc3ccccc3)C2=O)cc1,-,-,-,0,-
